# Source: PubChem BioAssay AID927 (National Center for Advancing Translational Sciences (NCATS), 2007)
# About 65 (0.1%) of roughly 60,000 compounds were called active. Calls come from the whole dose curve; as a rule, active = well fitted inhibition curve with a large enough effect; inconclusive = small, poorly fitted or top-dose-only effect; inactive = no such curve, though single readings can be large or run the other way. What follows is part of a selection rich in actives, with near analogues and random picks from the rest. Entries that show only a call come without a potency.
# Target: Ubiquitin carboxyl-terminal hydrolase 2 (Homo sapiens) (UniProt O75604)
# Assay: qHTS Assay for Inhibitors of Ubiquitin-specific Protease USP2a; note: nearly all actives have a fitted effect of over 60% in size
# Details: USP2a enzymatic assay; Potency: qHTS inhibition; series mostly up to 38.3 µM
# Description: NIH Molecular Libraries Screening Centers Network [MLSCN]
# NIH Chemical Genomics Center [NCGC]
# PI Name: Nicholson, Ben. Progenra Inc, Malvern, PA
# Homeostasis of cellular proteins is maintained through a combination of synthesis and degradation. The pathway that accounts for the majority of protein degradation is the ubiquitin-proteasomal pathway. Ubiquitin (Ub) is highly conserved in all cells and the generation of a multi-Ub chain typically targets proteins for degradation by the proteasome. However, ubiquitination is highly reversible and dynamic. Deubiquitination, the reverse process, is catalyzed through the action of enzymes referred to as isopeptidases or deubiquitinating enzymes (DUBs). This group of enzymes is collectively responsible for maintaining adequate pools of free ubiquitin and regulating the ubiquitination status of cellular proteins. The class of DUBs referred to as the ubiquitin-specific proteases (USP) family functions endoproteolytically to cleave Ub chains from a wide range of protein substrates. USP2a deubiquitinates fatty acid synthase (FASN) which has recently been identified as an emerging oncology target. To identify inhibitors of USP2a a cell-free assay was employed.
# The reporter enzyme chosen is phospholipase A2 (PLA2), which has an absolute requirement for a free amino terminus. Thus, fusion of a UBL to the N-terminus of PLA2 inactivates PLA2. When the UBL-PLA2 reporter enzyme is cleaved by USP2, the activated reporter can subsequently act on its substrate, which is the commercially available NBD C6-HPC (Invitrogen). Thus, this coupled assay gives a fluorescent read-out, which is generated through the cleavage of the PLA2 reporter enzyme. The assay, developed by Progenra, Inc. uses Ub-PLA2 and USP2a at near equal and low (nM) amounts and has been licensed for sale by LifeSensors, Inc. as the Ub-IsoPro1 kit.
# NCGC Assay Protocol Summary:
# The assay buffer, prepared fresh at the day of the assay, contains 20mM Tris-HCl pH 8.0, 2mM CaCl2, 2mM beta-Mercaptoethanol, 0.1% DMSO. 3ul of 40nM (20nM final) USP2 core, which is stored on ice, is dispensed into a medium-binding black solid Kalypsys 1,536 well plate using the Kalypsys dispenser. The assay plate is then pinned with 23nL compound with the Kalypsys pintool in columns 5-48. The controls are pinned as follows: column 1&2 two-fold dilutions of 2M NEM in duplicate; column 3 DMSO; column 4 2M NEM (final concentration 38.2mM). The assay plate is incubated at RT for 30min. Subsequently, 3uL of 40nM (20nM final) Ub-PLA2 and 40uM (20uM final) NBD C6-HPC (stored on ice and protected from light) were dispensed into the plate using the Kalypsys dispenser. Plates were read immediately (0 Hour) on an Envision (Perkin Elmer) plate reader using the following wavelengths Ex 460nm /Em 535nm. Then, the assay plates were incubated for 2.5 hours and read again on the Envision using the same settings
# Data were normalized to the to AC100 inhibition (NEM). Concentration-response curves were fitted to the normalized data and the concentration-response curves were then classified based on curve quality (r2), response magnitude and degree of measured activity. The time zero reading was used to flag fluorescence artifacts.
# Keywords: ubiquitination, deubiquitination, proteases, profluorescent, MLSMR, MLSCN, NIH Roadmap, qHTS, NCGC
# Potency is the fitted concentration of half-maximal effect.
# Sequence of Ubiquitin carboxyl-terminal hydrolase 2 (Homo sapiens) (O75604 whole entry, looked up): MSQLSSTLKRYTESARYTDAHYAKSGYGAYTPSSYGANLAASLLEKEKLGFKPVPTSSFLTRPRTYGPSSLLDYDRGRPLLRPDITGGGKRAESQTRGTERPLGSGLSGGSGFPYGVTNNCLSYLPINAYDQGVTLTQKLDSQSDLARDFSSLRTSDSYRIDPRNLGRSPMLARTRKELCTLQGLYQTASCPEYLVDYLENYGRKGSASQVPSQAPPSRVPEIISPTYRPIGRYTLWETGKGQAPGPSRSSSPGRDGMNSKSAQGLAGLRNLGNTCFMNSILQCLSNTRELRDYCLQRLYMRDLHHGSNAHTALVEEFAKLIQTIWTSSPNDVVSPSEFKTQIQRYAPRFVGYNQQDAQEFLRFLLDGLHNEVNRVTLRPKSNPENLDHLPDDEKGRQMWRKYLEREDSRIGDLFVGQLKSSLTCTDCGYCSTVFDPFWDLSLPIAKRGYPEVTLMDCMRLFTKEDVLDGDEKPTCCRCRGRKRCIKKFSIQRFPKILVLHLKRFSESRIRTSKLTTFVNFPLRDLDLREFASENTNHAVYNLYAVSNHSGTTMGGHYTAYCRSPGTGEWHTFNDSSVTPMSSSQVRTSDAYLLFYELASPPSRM
Structure (SMILES),"activity change, negative = inhibition",Potency
Nc1nc2c(nc(Cl)n2C2OC(CO)C(O)C2O)c(=O)[nH]1 (stereo not given),inactive,–
Nc1nc2nc(Cl)[nH]c2c(=O)[nH]1,inactive,–
Cc1ccc2c(CSc3nncs3)cc(=O)oc2c1,inactive,–
CCOC(=O)[C@H]1CCC[C@@H](NS(=O)(=O)c2ccc(NC(C)=O)cc2)C1,inactive,–
COC(=O)c1cccc(NC(=O)CN2CCC(NC(=O)c3cc(OC)c(OC)c(OC)c3)CC2)c1,inactive,–
COCCCN1C(=O)c2ccc(C(=O)Nc3ccc(OC)cc3OC)cc2C1=O,inactive,–
CC(=O)OCC(=O)[C@@]1(O)CCC2C3CCC4=CC(=O)CC[C@]4(C)C3C(=O)C[C@]21C (stereo not given in full),inactive,–
CCOC(=O)C1C(=O)OC2(CCCC2)C1C(=O)OCC (stereo not given),inactive,–
CCOc1cccc(C(=O)Nc2cccnc2)c1,inactive,–
CC1(C)C(=O)Nc2ccccc2N1C(=O)COC(=O)Cn1cnc2ccccc2c1=O,inactive,–
CC(Sc1nncs1)C(=O)NCc1ccc2c(c1)OCO2 (stereo not given),inactive,–
Cc1ccc(NC(=O)C2CC(c3ccc(F)cc3)=NO2)cc1 (stereo not given),inactive,–
CN(C)c1cc(N)c2ccccc2n1 (tested in a mixture with another compound),inactive,–
CC(=O)OC1CCC2(O)CC1(C)CCC1C2CC1(C)C (stereo not given),inactive,–
COCCCN1C(=O)C(=O)/C(=C(/O)c2ccc3c(c2)CC(C)O3)C1c1cccnc1 (stereo not given),inactive,–
Cc1oc(-c2ccccc2F)nc1CS(=O)(=O)CC(=O)NCCCN(C)C1CCCCC1,inactive,–
CCOC(=O)N1CCN(C(=O)CN(c2ccc(C)c(C)c2)S(=O)(=O)c2ccccc2)CC1,inactive,–
COc1ccccc1CCn1c(=O)c(-c2cn(C)c3ccccc23)nc2cncnc21,inactive,–
O=C(NCc1cccnc1)c1cn(-c2ccccc2)nc1-c1cccs1,inactive,–
CC(NC(=O)Nc1ccccc1)c1ccccc1 (stereo not given),inactive,–
CCCNc1ncnc2sc(C)c(C)c12,inactive,–
O=C(NCc1ccc(Cl)c(Cl)c1)c1cccnc1,8.48% [at 7.66 µM] (inactive),–
Oc1ccc2c(c1)OCC1c3cc4c(cc3OC21)OCO4 (stereo not given),inactive,–
C=C[C@](C)(O)CCC1C(=C)CCC2[C@@](C)(CO)CCC[C@@]12C (stereo not given in full),inactive,–

Structure (SMILES),"activity change, negative = inhibition",Potency
COc1ccc(C2C(C#N)=C(N)Oc3n[nH]c(C)c32)cc1CN1CCN(c2ccc(F)cc2)CC1 (stereo not given),inactive,–
CSCCC(NC(=O)c1ccc(=O)n(C)n1)c1nc2ccccc2[nH]1 (stereo not given),inactive,–
CC(C)(C)c1ccc(C(=O)CSc2ncn[nH]2)cc1,inactive,–
COc1cccc(C2/C(=C(/O)c3ccc(F)cc3)C(=O)C(=O)N2CCN(C)C)c1 (stereo not given),4.13% [at 7.66 µM] (inactive),–
COC(=O)[C@H](C)NC(=O)Nc1ccc(OC(F)(F)F)cc1,inactive,–
CCCN1Cc2cccc(C(=O)NCc3ccccc3)c2C1=O,inactive,–
Cc1c(NC(=O)Nc2ccccc2Cl)sc(=S)n1C,inactive,–
CCOC(=O)c1ccc(NC(=O)CSc2nnc(COc3ccccc3OC)n2C)cc1,inactive,–
C/C=C(/C)C(=O)OC1Cc2c(ccc3ccc(=O)oc23)OC1(C)C (stereo not given),inactive,–
Cc1cccc2c3c(ccc12)C1=C(C(=O)C3=O)C(C)CO1 (stereo not given),inactive,–
O=c1c2ccccc2oc2nc(C3CCCCC3)n(Cc3ccco3)c(=O)c12,inactive,–
O=C(O)c1ccc(F)c(S(=O)(=O)Nc2ccccc2)c1,inactive,–
COc1ccc(N(C(=O)c2cccnc2)S(=O)(=O)c2ccc3c(c2)n(C)c(=O)n3C)cc1,inactive,–
CC(=O)c1c(N2CCOCC2)nc(=S)n(Cc2ccccc2)c1C,inactive,–
Cc1cccc(CC(=O)Nc2c3c(nn2-c2cccc(Cl)c2)CS(=O)C3)c1 (stereo not given),inactive,–
COc1cc(OC)c2c(c1Cl)OC1(C2=O)C(O)=CC(=O)CC1C (stereo not given),inactive,–
CC1CCN(C(=O)Cn2cc(C(=O)c3ccco3)c3ccccc32)CC1,inactive,–
CCCCCCOC(=O)NCC(O)c1ccccc1 (stereo not given),inactive,–
CCCn1c(O)c(CN2CCCC(C)C2)c(C)c(C#N)c1=O (stereo not given),inactive,–
CC1OC(OCC2OC(Oc3c(-c4ccc(O)c(O)c4)oc4cc(O)cc(O)c4c3=O)C(O)C(O)C2O)[C@@H](O)C(O)C1O (stereo not given in full),inactive,–
CC(C)NC(=O)N1CC[C@@]2(CCCN(C(=O)c3cccn3C)C2)C1,inactive,–
O=C1NC(c2cc3c(cc2Cl)OCO3)Oc2ccccc21 (stereo not given),inactive,–
CC(C)NC(=O)N1CCC2(CC1)CCN(C(=O)c1cccn1C)CC2,inactive,–
CCCc1[nH]nc2c1C(C1CC=CCC1)C(C#N)=C(N)O2 (stereo not given),inactive,–

Structure (SMILES),"activity change, negative = inhibition",Potency
O=C(c1ccc(=O)[nH]c1)N(Cc1ccco1)C1(C(=O)NC2CCCCC2)CCCCC1,inactive,–
C=C1C(=O)C23C(O)C1CCC2[C@]12COC3(O)C(O)C1C(C)(C)CC[C@H]2O (stereo not given in full),inactive,–
CC1(C)Cc2ccccc2-c2nnc(-c3cccc(O)c3)n21,inactive,–
Cc1c(O)cc(O)c2c(=O)c(-c3ccc(O)cc3)coc12,inactive,–
CC(=O)C1C(c2cccc(Oc3ccccc3)c2)NC(=O)NC1(O)C(F)(F)F (stereo not given),inactive,–
Cc1cccc(C(=O)Nc2ccc(CC(=O)O)cc2)c1,inactive,–
CCS(=O)(=O)N1CCCC(C(=O)NCCCN(C)Cc2ccccc2)C1 (stereo not given),inactive,–
CC(C)c1nnc(NC(=O)C2CCCN2S(=O)(=O)c2ccc(Cl)cc2)s1 (stereo not given),inactive,–
CC(=O)NS(=O)(=O)c1ccccc1,inactive,–
Cc1cc(C)c(C#N)c(SCc2ccc3c(c2)OCO3)n1,inactive,–
CN1C(=O)C[C@H](c2ccccc2)C1=O,inactive,–
CC1(C)CC(=O)C(C=NCCC2=CCCCC2)=C(O)C1,6.05% [at 7.66 µM] (inactive),–
Cc1cc(NC(=O)CSc2nnc(-c3ccc(Cl)s3)o2)no1,inactive,–
CCOC(=O)CSc1nc2c(c(=O)n(Cc3ccccc3Cl)c(=O)n2C)n1C,inactive,–
CC(=O)c1c(N2CCOCC2)nc(=S)n(-c2cc(C)ccc2C)c1C,inactive,–
Cc1nc2nc(COc3ccccc3)[nH]n2c(=O)c1C,inactive,–
CC1(C)C=CC(=O)[C@]2(C)C1CC(=O)[C@]1(C)C2CC[C@@]2(C)C(c3ccoc3)OC(=O)C3OC321 (stereo not given in full),inactive,–
CCOC(=O)C(CCOc1cccc(CC)c1)C(=O)OCC,inactive,–
COC(=O)Nc1ncc(CN2C(=O)c3ccccc3C2=O)s1,inactive,–
O=C(NCCCNCc1ccccc1)c1ccc(/C=N/O)nc1,5.49% [at 7.66 µM] (inactive),–
O=C(Nc1cccc(F)c1)N1CC2(CCN(C(=O)c3csnn3)CC2)C1,inactive,–
CC(C)NC(=O)N1CCCC2(CCN(C(=O)c3cccn3C)CC2)C1,–,10 µM (active)
CSCCC1NC2(C(=O)Nc3ccc(Cl)cc32)[C@@H]2C(=O)N(C3CCCC3)C(=O)[C@H]12 (stereo not given in full),inactive,–
COc1ccc(-c2ccc(-c3noc(-c4ccncc4)n3)c(OC)n2)cc1,inactive,–

Structure (SMILES),"activity change, negative = inhibition",Potency
Cn1cc(-c2nc3cnc(N4CCNCC4)nc3n(CCC#N)c2=O)c2ccccc21,inactive,–
CC1C(O)CC2C(C(=O)O)=CO[C@@H](O[C@H]3OC(CO)C(O)C(O)C3O)C21 (stereo not given in full),inactive,–
COc1c2c(cc3occ(-c4ccc5c(c4)OCO5)c(=O)c13)OC(C)(C)C=C2,inactive,–
CCCS(=O)(=O)N1CCCC(C(=O)NCCN2CCCCC2C)C1 (stereo not given),inactive,–
CCOC(=O)C1=C(C)NC(C)=C(C(=O)OCC)C1C1=COCCO1,inactive,–
Cc1ccc(C)c(NC(=O)C2CC(=O)N(C(C)C)C2)c1 (stereo not given),inactive,–
Cc1cc(=O)[nH]c(=S)[nH]1,inactive,–
CCOc1ccccc1N(CC(=O)Nc1ccccc1C(=O)OC)S(C)(=O)=O,-1.62% [at 7.66 µM] (inactive),–
Cc1ccccc1-c1nc(N(C)Cc2ccco2)c2ccccc2n1,inactive,–
Cc1ccc2nc(-c3ccc(SCC(=O)Nc4cc(C)on4)nc3)[nH]c2c1,inactive,–
c1cncc(CNc2ccnc(-c3ccc4c(c3)OCO4)n2)c1,inactive,–
CCOC(=O)c1cc2c(n(-c3ccc(C)cc3)c1=O)CCCC2=O,inactive,–
CCC(CCC(C)C1CCC2C3CC=C4CC(O)CC[C@@]4(C)C3CC[C@@]12C)C(C)C (stereo not given in full),inactive,–
CCC12CN3CC(CC)(CN(C1)C31C(=O)N(C)c3ccc(C)cc31)C2=O (stereo not given),inactive,–
COc1cc(OC)c(NC(=O)c2ccc(Br)o2)cc1Cl,12% [at 7.66 µM] (inactive),–
COCCn1c(=O)c(-c2cc(F)cc(F)c2)nc2cnc(N3CCNCC3)nc21,inactive,–
O=S(=O)(NCc1ccc2c(c1)OCO2)c1cccc2nsnc12,inactive,–
O=C1C2(c3ccccc3)CN(CCCO)CC1(c1ccccc1)CN(CCCO)C2,inactive,–
COC(=O)COc1ccc(S(=O)(=O)N2CCOCC2)cc1,inactive,–
NC(=O)C1CC=CCC1C(=O)OCC(Cl)=C(Cl)Cl (stereo not given),inactive,–
CC[C@@H]1Cc2cc(O)ccc2C2=C1c1ccc(O)cc1C[C@H]2CC,–,25.1 µM (active)
CCCC(CCC(=O)OC)(C(=O)OCC)c1csc(N)n1 (stereo not given),inactive,–
Oc1cc(O)c2c(c1)OC(c1ccc(O)c(O)c1)C(O)C2 (stereo not given),inactive,–
